Measured values reported in PubChem BioAssay AID1159580 (chemical genetic matrix, 2015).
About 2,000 (36%) of roughly 5,500 compounds were called active. Roughly 18% stayed inconclusive and do not appear here. Rule as the data show it: active = normalized growth mostly below about 0.91 (no sharp cut-off); inconclusive = no clear call, values can overlap the other calls; inactive = mostly above about 0.92. The list shows a part of the results.

Assay: chemical genetic growth profiling, strain panel (AID 1159580);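 also: tested at 20 µM; growth read once vehicle control cultures reached saturation at 30 °C; 1 = growth at the plate median or of vehicle wells; lower values mean less growth of the strain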
Details: S. cerevisiae deletion strains, growth OD
[1] = locus YAR019C, strain CDC15, hits give low values
[2] = locus YBL105C, strain PKC1, hits give low values
[3] = locus YBR135W, strain CKS1, hits give low values
[4] = locus YBR136W, strain MEC1, hits give low values
[5] = locus YBR160W, strain CDC28, hits give low values
[6] = locus YDL017W, strain CDC7, hits give low values
[7] = locus YDL028C, strain MPS1, hits give low values
[8] = locus YDL101C, strain DUN1, hits give low values
[9] = locus YDL108W, strain KIN28, hits give low values
[10] = locus YDL132W, strain cdc53, hits give low values
[11] = locus YDL214C, strain PRR2, hits give low values
[12] = locus YDR052C, strain DBF4, hits give low values
[13] = locus YDR054C, strain cdc34, hits give low values
[14] = locus YDR226W, strain ADK1, hits give low values
[15] = locus YDR477W, strain SNF1, hits give low values
[16] = locus YER123W, strain YCK3, hits give low values
[17] = locus YER133W, strain GLC7, hits give low values
[18] = locus YFL009W, strain cdc4, hits give low values
[19] = locus YFL029C, strain CAK1, hits give low values
[20] = locus YFR003C, strain YPI1, hits give low values
[21] = locus YFR019W, strain FAB1, hits give low values
[22] = locus YFR028C, strain CDC14, hits give low values
[23] = locus YGR040W, strain KSS1, hits give low values
[24] = locus YGR052W, strain FMP48, hits give low values
[25] = locus YGR092W, strain DBF2, hits give low values
[26] = locus YHR030C, strain SLT2, hits give low values
[27] = locus YHR079C, strain IRE1, hits give low values
[28] = locus YHR082C, strain KSP1, hits give low values
[29] = locus YHR205W, strain SCH9, hits give low values
[30] = locus YIL147C, strain SLN1, hits give low values
[31] = locus YJL095W, strain BCK1, hits give low values
[32] = locus YJL128C, strain PBS2, hits give low values
[33] = locus YJL157C, strain FAR1, hits give low values
[34] = locus YJR016C, strain ILV3, hits give low values
[35] = locus YJR066W, strain TOR1 (second series), hits give low values
[36] = locus YJR066W, strain TOR1, hits give low values
[37] = locus YKL048C, strain ELM1, hits give low values
[38] = locus YKL067W, strain YNK1, hits give low values
[39] = locus YKL101W, strain HSL1, hits give low values
[40] = locus YKL193C, strain SDS22, hits give low values
[41] = locus YKL203C, strain TOR2, hits give low values
[42] = locus YLR113W, strain HOG1, hits give low values
[43] = locus YLR133W, strain CKI1, hits give low values
[44] = locus YLR403W, strain SFP1, hits give low values
[45] = locus YML070W, strain DAK1, hits give low values
[46] = locus YMR001C, strain CDC5, hits give low values
[47] = locus YMR205C, strain PFK2 (second series), hits give low values
[48] = locus YMR277W, strain FCP1, hits give low values
[49] = locus YNL006W, strain LST8, hits give low values
[50] = locus YNL020C, strain ARK1, hits give low values
[51] = locus YNL161W, strain CBK1, hits give low values
[52] = locus YNL183C, strain NPR1, hits give low values
[53] = locus YNL207W, strain RIO2, hits give low values
[54] = locus YNL222W, strain SSU72, hits give low values
[55] = locus YNL307C, strain MCK1 (second series), hits give low values
[56] = locus YOL078W, strain AVO1, hits give low values
[57] = locus YOL136C, strain PFK27, hits give low values
[58] = locus YOR061W, strain CKA2, hits give low values
[59] = locus YOR119C, strain RIO1, hits give low values
[60] = locus YOR231W, strain MKK1, hits give low values
[61] = locus YOR329C, strain SCD5, hits give low values
[62] = locus YPL031C, strain PHO85, hits give low values
[63] = locus YPL153C, strain RAD53, hits give low values
[64] = locus YPL204W, strain HRR25, hits give low values
[65] = locus YPL209C, strain IPL1, hits give low values
[66] = locus YPL256C, strain CLN2, hits give low values
[67] = locus YPR025C, strain CCL1, hits give low values
[68] = locus YPR106W, strain ISR1, hits give low values
[69] = locus YPR111W, strain DBF20, hits give low values
[70] = strain NNK1, hits give low values
[71] = strain TSCII, hits give low values

Measured: normalized growth

O=S(=O)(Nc1cccc2nsnc12)c1cc(Cl)sc1Cl
inactive: [1] 0.948 | [2] 0.961 | [3] 0.957 | [4] 0.96 | [5] 0.962 | [6] 0.961 | [7] 0.961 | [8] 0.962 | [9] 0.961 | [10] 0.969 | [11] 0.956 | [12] 0.955 | [13] 0.95 | [14] 0.947 | [15] 0.983 | [16] 0.944 | [17] 0.938 | [18] 0.947 | [19] 0.952 | [20] 0.958 | [21] 0.938 | [22] 0.96 | [23] 0.971 | [24] 1.08 | [25] 0.87 | [26] 0.871 | [27] 0.905 | [28] 0.981 | [29] 0.933 | [30] 0.953 | [31] 0.904 | [32] 0.953 | [33] 0.967 | [34] 0.951 | [35] 0.95 | [36] 0.953 | [37] 0.916 | [38] 0.954 | [39] 0.955 | [40] 0.961 | [41] 1.02 | [42] 0.887 | [43] 0.96 | [44] 0.942 | [45] 0.947 | [46] 0.959 | [47] 0.962 | [48] 0.96 | [49] 0.959 | [50] 0.953 | [51] 0.962 | [52] 0.979 | [53] 0.957 | [54] 0.958 | [55] 0.933 | [56] 0.957 | [57] 0.94 | [58] 0.943 | [59] 1.09 | [60] 0.954 | [61] 0.961 | [62] 0.982 | [63] 0.994 | [64] 0.999 | [65] 0.96 | [66] 0.884 | [67] 0.956 | [68] 0.964 | [69] 0.947 | [70] 0.969 | [71] 0.953

O=S(=O)(Nc1cccc2cccnc12)c1cc(Cl)c(Cl)cc1Cl
inactive: [8] 1.02 | locus YDR150W, strain NUM1, hits give low values 1.04 | locus YJR043C, strain POL32, hits give low values 0.947 | locus YLR058C, strain SHM2 (second series), hits give low values 0.951 | locus YNL322C, strain KRE1, hits give low values 0.967 | locus YPR135W, strain CTF4, hits give low values 0.807
active: locus YAL013W, strain DEP1, hits give low values 0.773 | locus YBR229C, strain ROT2, hits give low values 0.672 | locus YCL061C, strain MRC1, hits give low values 0.804 | locus YEL061C, strain CIN8, hits give low values 0.644 | locus YGR078C, strain PAC10, hits give low values 0.855 | [26] 0.635 | locus YHR087W, strain rtc3, hits give low values 0.517 | locus YJR075W, strain HOC1, hits give low values 0.819 | locus YKL190W, strain CNB1, hits give low values 0.652 | locus YLR039C, strain RIC1, hits give low values 0.627 | locus YLR085C, strain ARP6, hits give low values 0.583 | locus YLR262C, strain YPT6, hits give low values 0.716 | locus YML094W, strain GIM5, hits give low values 0.761 | locus YMR219W, strain ESC1, hits give low values 0.863 | locus YMR263W, strain SAP30, hits give low values 0.853 | locus YNL153C, strain GIM3, hits give low values 0.845 | locus YNL298W, strain CLA4 (second series), hits give low values 0.724 | locus YNR030W, strain Alg12, hits give low values 0.773 | locus YOL006C, strain TOP1, hits give low values 0.169 | locus YPL055C, strain LGE1, hits give low values 0.635 | locus YPL241C, strain CIN2, hits give low values 0.635

O=S(=O)(Nc1cccc(CCc2ccccn2)c1)c1cc(Cl)c(Cl)cc1Cl
inactive: [1] 0.982 | [2] 0.977 | [3] 0.985 | [4] 0.983 | [5] 0.966 | [6] 0.981 | [7] 0.987 | [8] 0.973 | [9] 0.983 | [10] 0.976 | [11] 0.967 | [12] 0.977 | [13] 0.979 | [14] 0.986 | [15] 0.988 | [16] 0.995 | [17] 1 | [18] 0.989 | [19] 0.976 | [20] 0.981 | [21] 0.987 | [22] 0.973 | [23] 0.98 | [24] 1.08 | [25] 1 | [26] 1.15 | [27] 1.01 | [28] 1.08 | [29] 0.963 | [30] 0.985 | [31] 1.02 | [32] 0.942 | [33] 0.98 | [34] 0.981 | [35] 0.963 | [36] 1.08 | [37] 0.97 | [38] 0.979 | [39] 0.959 | [40] 0.984 | [41] 1.05 | [42] 0.883 | [43] 0.965 | [44] 0.983 | [45] 0.95 | [46] 0.987 | [47] 0.971 | [48] 0.991 | [49] 0.992 | [50] 0.969 | [51] 0.978 | [52] 1.04 | [53] 0.985 | [54] 0.976 | [55] 0.961 | [56] 0.974 | [57] 0.952 | [58] 0.978 | [59] 1.06 | [60] 0.951 | [61] 0.983 | [62] 0.992 | [63] 0.965 | [64] 0.991 | [65] 0.976 | [66] 0.945 | [67] 0.984 | [68] 0.965 | [69] 0.955 | [70] 0.992 | [71] 0.978
